Data as given in PubChem BioAssay (NCATS).
Records with an inconclusive call do not appear. The source made the active and inactive calls. The call rests on the fitted dose curve; in most records, active means well fitted curve in the direction sought with a large enough effect; inconclusive means small, poorly fitted or top-dose-only effect, or another doubt; inactive means no such curve, though single readings can be large; an effect the other way counts as inactive or inconclusive.

How the values were obtained:
[1] = biological target: Glutathione peroxidase 1 (Homo sapiens) (UniProt P07203); experiment: Primary qHTS Assay for Inhibitors of Recombinant Selenoprotein Glutathione Peroxidase 1 (GPX1) (AID 1845191); conditions: recombinant GPX1, GR-coupled NADPH fluorescence, 15 min; series mostly up to 48.8 µM; further: nearly all actives have a fitted effect of over 65% in size; further: potency means the concentration at half of the fitted maximal effect
In short: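 NADPH consumption tracked by fluorescence at 340/450 nm between t=0 and t=15 min, room temperature. Final mix: 10 nM GPX1, 100 nM glutathione reductase, 1 mM GSH, 0.5 mM NADPH, 0.5 mM cumene hydroperoxide, 0.01% BSA; 30 min compound–enzyme preincubation.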

[2] = biological target: Metallo-beta-lactamase type 2 (Klebsiella pneumoniae) (UniProt C7C422); experiment: qHTS to identify inhibitors of the New Delhi Metallo-beta-lactamase (NDM): assay validation screen against the NCATS LOPAC Collection (AID 1794843); conditions: NDM-1 enzyme, nitrocefin hydrolysis, absorbance 485 nm; series mostly up to 38.4 µM;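 further: nitrocefin turnover by NDM-1 measured as 485 nm absorbance at plateau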
In short: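 NDM-1 at 2 nM final in 50 mM HEPES pH 7.0 with 1 uM ZnSO4 and 0.01% Tween20 was preincubated with library compounds in DMSO. Nitrocefin (50 uM stock) was then added, and absorbance at 485 nm was read at the kinetic plateau.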

[3] = biological target: Phospholipid hydroperoxide glutathione peroxidase GPX4 (Homo sapiens) (UniProt P36969); experiment: Primary qHTS Assay for Inhibitors of Recombinant Selenoprotein Glutathione Peroxidase 4 (GPX4) (AID 1845192); conditions: recombinant GPX4, GR-coupled NADPH fluorescence, 15 min; series mostly up to 50 µM; further: nearly all actives have a fitted effect of over 65% in size
In short: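 NADPH consumption followed by fluorescence at 340/450 nm, t=0 and after 15 min at room temperature. Reaction started with cumene hydroperoxide (0.5 mM final) after 30 min compound–GPX4 preincubation; final 200 nM GPX4, 100 nM GR, 1 mM GSH, 0.5 mM NADPH.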

[4] = biological target: Luciferin 4-monooxygenase (Photinus pyralis) (UniProt P08659); experiment: Primary firefly luciferase (FLuc) qHTS assay for identification of artifact compounds. (AID 1845220); conditions: purified firefly luciferase, luminescence, 5 min; series mostly up to 54.1 µM; further: nearly all actives have a fitted effect of over 60% in size
In short: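 Cell-free, 1536-well qHTS. Buffer pH 7.6 with 0.01% Tween-20 and 0.05% BSA; 10 uM D-luciferin, 10 uM ATP; 10 nM P. pyralis luciferase; luminescence after 5 min.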

[5] = Primary fluorescence-based thiol-reactive (MSTI) qHTS assay for identification of artifact compounds. (AID 1845221); conditions: MSTI thiol-reactivity probe, 1 h; series mostly up to 53.8 µM;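 further: thiol-reactive compounds lower the probe fluorescence signal; nearly all actives have a fitted effect of over 65% in size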
In short: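 One-hour, room-temperature, dark incubation of compound with 4 uM MSTI in PBS (pH 7.4, 2% DMSO) precedes a fluorescence read at 525 nm excitation, 598 nm emission; Hill-equation fitting yields concentration-response values.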

[6] = test system: Nanoluciferase (engineered Oplophorus gracilirostris luciferase); experiment: Primary Nanoluciferase (NLuc) qHTS assay for identification of artifact compounds. (AID 1845222); conditions: NLuc-conditioned medium, Nano-Glo luminescence, 5 min; series mostly up to 54.1 µM
In short: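 Compounds are pinned into diluted (1:55) conditioned medium of NLuc-expressing S16 cells and held 15 min at room temperature protected from light. Nano-Glo substrate follows, and luminescence is read 5 min later.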

Measured: Potency

Metallo-beta-lactamase type 2 (Klebsiella pneumoniae), sequence (C7C422 whole entry, looked up): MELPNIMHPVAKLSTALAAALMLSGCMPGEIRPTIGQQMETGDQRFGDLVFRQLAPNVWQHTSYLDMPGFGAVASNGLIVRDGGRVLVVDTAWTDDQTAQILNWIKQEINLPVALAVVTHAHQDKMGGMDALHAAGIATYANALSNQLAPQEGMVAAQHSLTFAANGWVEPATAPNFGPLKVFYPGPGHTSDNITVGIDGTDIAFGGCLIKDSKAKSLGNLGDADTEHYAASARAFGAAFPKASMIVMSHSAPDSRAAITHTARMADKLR
Phospholipid hydroperoxide glutathione peroxidase GPX4 (Homo sapiens), sequence (P36969 whole entry, looked up): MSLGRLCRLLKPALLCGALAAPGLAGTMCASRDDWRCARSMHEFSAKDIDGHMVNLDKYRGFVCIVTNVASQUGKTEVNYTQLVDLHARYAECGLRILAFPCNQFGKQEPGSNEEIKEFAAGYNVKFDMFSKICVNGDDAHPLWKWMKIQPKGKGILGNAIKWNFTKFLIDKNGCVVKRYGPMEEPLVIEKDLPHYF
Glutathione peroxidase 1 (Homo sapiens), sequence (P07203 whole entry, looked up): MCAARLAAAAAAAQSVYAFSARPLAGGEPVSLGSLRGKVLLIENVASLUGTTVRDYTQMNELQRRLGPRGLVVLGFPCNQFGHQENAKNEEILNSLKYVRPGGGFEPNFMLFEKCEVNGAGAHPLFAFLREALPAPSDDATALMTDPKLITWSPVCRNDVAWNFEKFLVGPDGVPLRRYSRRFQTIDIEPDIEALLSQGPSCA

CCCCCCCCCCCC(=O)[O][Sn]([CH2]CCC)([CH2]CCC)[O]C(=O)CCCCCCCCCCC
inactive: [1]

CCNc1nc2c(ncn2[C@H]2C[C@H](O)[C@@H](CO)O2)c(=O)[nH]1
inactive: all assays above

Nc1ccn([C@@H]2O[C@H](CO)[C@@H](O)[C@@H]2O)c(=O)n1
inactive: [2] | [1] | [3]

CCN(CC)c1ncnc2c1ncn2[C@@H]1O[C@H](COP(=O)(O)OP(=O)(O)C(Br)(Br)P(=O)(O)O)[C@@H](O)[C@H]1O
inactive: [2] | [1] | [3]

CN1CCc2ccccc2Cc2[nH]c3ccccc3c2CC1
inactive: [2] | [1] | [3]

Clc1ccc(N2CCN(Cc3c[nH]c4ncccc34)CC2)cc1
inactive: [2] | [1] | [3]

CCC1C(=O)OCC1Cc1cncn1C (centres undefined)
inactive: [2] | [1] | [3]

O=C(Nc1ccc2[nH]ncc2c1)C1CCC1
inactive: all assays above

CC(=O)SCC[N+](C)(C)C
inactive: [2] | [1] | [3]

NC(=O)C(=O)O
inactive: [2] | [1] | [3]

O=c1cc(-c2ccccc2)oc2c(O)c(O)ccc12
inactive: [2] | [1] | [3]

O=C(Nc1ccccc1)c1cc([N+](=O)[O-])ccc1Cl
inactive: [2] | [1] | [3]

O=C(Nc1ccc2c(c1)CCN(Cc1ncn[nH]1)C2)c1ccccc1-c1ccc(C(F)(F)F)cc1
inactive: all assays above

O=C(O)c1cc([N+](=O)[O-])ccc1NCCCc1ccccc1
inactive: [2] | [1] | [3]

O=[N+]([O-])c1ccc2c(c1)S(=O)(=O)C=C2
inactive: [2] | [1] | [3]

Cn1c(=O)c2[nH]c(-c3ccccc3)nc2n(C)c1=O
inactive: [2] | [1] | [3]

COc1cccc(OC)c1OCCNCC1COc2ccccc2O1 (centres undefined)
inactive: [2] | [1] | [3]

CCCCCCCCCCCCCCCCCCN(CCCCCCCCCCCCCCCCCC)CCCN(CCO)CCO
inactive: [2] | [1] | [3]

Nc1ncnc2c1ncn2[C@@H]1O[C@H](COP(=O)(O)OP(=O)(O)OP(=O)(O)OP(=O)(O)OC[C@@H]2O[C@H](n3cnc4c(N)ncnc43)[C@@H](O)[C@H]2O)[C@@H](O)[C@H]1O
inactive: [2] | [1] | [3]

Cc1cc(NC(=O)Nc2ccc3c(ccn3C)c2)sn1
inactive: [2] | [1] | [3]

COc1ccccc1CN[C@@H]1CCCN[C@@H]1c1ccccc1
inactive: [2] | [1] | [3]

CS(=O)(=O)c1ccc(-n2nc(C(F)(F)F)cc2-c2ccc(F)cc2)cc1
inactive: all assays above

Cc1cc2c(cc1Cl)N(C(=O)Nc1ccc(Oc3cccnc3C)nc1)CC2
inactive: [2] | [1] | [3]

O=C(CCSCc1ccco1)NNC(=O)N1Cc2ccccc2Oc2ccc(Cl)cc21
inactive: [2] | [1] | [3]

CCNC(=O)[C@H]1O[C@@H](n2cnc3c(N)nc(NCCc4ccc(CCC(=O)O)cc4)nc32)[C@H](O)C1O (some centres undefined)
inactive: [2] | [1] | [3]

NCCCCC(=O)O
inactive: [2] | [1] | [3]

C=CC(C)=C[C@@]1(C)SC(=O)C(C)=C1O
inactive: [2] | [3]

CO/N=C(\C(=O)N[C@@H]1C(=O)N2C(C(=O)O)=C(COC(C)=O)CS[C@H]12)c1csc(N)n1
inactive: [2] | [3]
active: [1] 8.06 µM

COc1cccc(C(=O)NCCN2CCN(c3ccc(Cl)cc3)CC2)c1
inactive: [2] | [1] | [3]

CNC(=O)[C@H]1O[C@@H](n2cnc3c(NCc4cccc(I)c4)ncnc32)[C@H](O)[C@@H]1O
inactive: [2] | [1] | [3]
